For 6 molecules, growth results are on record in PubChem BioAssay (NCI).

What all share (assay): NCI-60 one-dose screen, 48 h (100 = growth as untreated, 0 = no growth, -100 = all killed)
Holding throughout (details): 10 µM unless noted

Experiment [1] has as its system NCI-H23 lung.
The subject of experiment [2] is NCI-H226 lung.
The test system of experiment [3] is NCI-H322M lung.
Experiment [4] concerns HOP-62 NSCLC.
Experiment [5] deals with HOP-92 NSCLC.
The test system of experiment [6] is NCI-H522 lung.
Experiment [7] concerns A549/ATCC NSCLC.
Experiment [8] relates to 786-0 renal.
The subject of experiment [9] is COLO 205 colon.
Experiment [10] concerns DU-145 prostate.
Experiment [11] concerns K-562 leukemia.
In experiment [12] the test system is MALME-3M melanoma.
Experiment [13] relates to MDA-MB-231 breast.
In experiment [14] the test system is RXF 393 renal.
The subject of experiment [15] is SF-268 CNS.
Experiment [16] concerns SF-295 CNS.
Experiment [17] has as its system SF-539 CNS.
In experiment [18] the test system is UACC-257 melanoma.
Experiment [19] concerns M14 melanoma.

About 83,000 compounds went through this panel and 20% of them were active in at least one assay; those are over-represented in the sample as a whole.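 Assay: single dose, 48 h. Readout: percent growth (0 = no net growth; negative = cell death). Active: <10.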 Unmarked numbers belong to inactive results. Calls of active or inactive are those of the source.

Take `CCOC(=O)C(CCN(C)C)c1ccccc1` (centres undefined): the growth in [1] is 94.4%; in experiment [2], 90.3%; in [3] it was 91.9%; in [4], 88.8%; in experiment [5] it was 78.8%; in experiment [6] it was 84.5%. For the same molecule, the growth in experiment [7] was 91.8%; in experiment [8] it was 98.1%; in experiment [9] it was 116%; in [10], 105%; in experiment [11], 107%; in experiment [12], 96%. In addition, the growth is 99% in experiment [13]; 90.4% in [14]; 90% in [15]; 101% in experiment [16]; 96.2% in experiment [17]; 94.2% in experiment [18]. For the same molecule, the growth in [19] was 106%.
`COCCn1cc(-c2csc(-c3c[nH]c4ccccc34)n2)c2cccnc21`: the growth in experiment [1] is 42.2%; in [2], 60.9%; in [3] it was 61%; in experiment [4], 38.2%; in experiment [5] it was 55.5%; in experiment [6] it was -33.6% (active). For the same molecule, the growth in experiment [7] is 25%; in [8], 43.5%; in [9] it was -8.68% (active); in [10] it was 62.3%; in experiment [11], 18.1%; in experiment [12] it was 52.3%. Besides, the growth in experiment [13] is 35%; in experiment [14], 72.2%; in experiment [15] it was 50.1%; in experiment [16], 25.8%; in [17], 43.5%; in experiment [18], 45.9%. The growth in experiment [19] is 18.6%.
In the case of `Fc1cc2[nH]ncc2c2c3c(c(-c4cn[nH]c4C(F)(F)F)nc12)CCCC3`, the growth in experiment [1] was -12.2% (active); in experiment [2], 6.19% (active); in experiment [3] it was -0.0231% (active); in experiment [4] it was -1.79% (active); in experiment [5] it was -71% (active); in experiment [6], -24.2% (active). The growth in experiment [7] was 2.17% (active); in [8], 1.39% (active); in experiment [9], -45.6% (active); in [10], 5.47% (active); in experiment [11] it was -34.5% (active); in experiment [12], 10.5%. Also, the growth in [13] was 7.95% (active); in [14], -56.2% (active); in experiment [15], 0.494% (active); in experiment [16], 5.61% (active); in [17], -66.9% (active); in [18], 2.49% (active). The growth in experiment [19] was -2.16% (active).
Regarding `Cn1cc(-c2csc(-c3cn(C)c4ccccc34)n2)c2cnccc21`, the growth in [1] was 83.2%; in [2], 112%; in experiment [3], 66.6%; in experiment [4], 42.1%; in experiment [5], 55.5%; in experiment [6] it was 16.7%. Besides, the growth in experiment [7] is 15.3%; in experiment [8], -87.9% (active); in experiment [9] it was -68% (active); in experiment [10] it was 29.2%; in [11], -39.2% (active); in experiment [12], -92.4% (active). For the same molecule, the growth in [13] was -17.7% (active); in [14], -40.7% (active); in [15], 45.1%; in experiment [16], -73.1% (active); in experiment [17] it was -87% (active); in experiment [18] it was -58.2% (active). Further, in experiment [19], the growth was -82.6% (active).
For `COc1ccc(/C=N/Nc2c3ccccc3nc3ccccc23)cc1`, the growth was 88.3% in [1]; 83.4% in experiment [2]; 101% in experiment [3]; 98% in experiment [4]; 90.2% in [5]; 90.7% in [6]. Moreover, the growth in experiment [7] is 96.5%; in experiment [8], 90.8%; in [9], 103%; in experiment [10], 90.4%; in experiment [11], 87.9%; in experiment [12] it was 105%. Also, the growth is 93.9% in [13]; 103% in experiment [14]; 96% in [15]; 90.3% in experiment [16]; 95.4% in experiment [17]; 103% in experiment [18]. In addition, the growth in [19] was 106%.
For the molecule `O=C(Nc1ccc(Nc2ccncc2)cc1)c1ccc(Nc2ccnc3ccc([N+](=O)[O-])cc23)cc1`, the growth is 86.9% in experiment [1]; 89.8% in experiment [2]; 116% in experiment [3]; 113% in experiment [4]; 87.7% in [5]; 102% in experiment [6]. In addition, the growth was 94.7% in [7]; 99.2% in [8]; 131% in [9]; 103% in experiment [10]; 80.5% in experiment [11]; 114% in [12]. The growth in [13] is 80.5%; in experiment [14] it was 116%; in [15], 97.6%; in [16] it was 106%; in experiment [17], 85.5%; in [18], 101%. Further, the growth in [19] is 108%.
